Several values for one entry are separate records, joined by “and”; a condition that tells them apart may be missing. Equal values may be shown once. Screen size: about 410,000 compounds; about 18,000 (4.4%) were called active. Inconclusive results (about 7%) are left out. Cut-off read from the data, not from the text of the source: active = activity change below about -60%; inconclusive = no clear call, values can overlap the other calls; inactive = above about -39%. For the sample, actives were picked, then their nearest neighbours and some compounds at random.

Activity change, negative = inhibition data for 87 compounds are collected here from PubChem BioAssay AID1259415 (National Center for Advancing Translational Sciences (NCATS), 2018).
% is set by controls: 0 for no effect and ±100 for the full control effect.

The nature of this test: qHTS Assay for inhibitors of the human cytomegalovirus (HCMV). As to conditions: HFF cells, HCMV-luciferase reporter, 72 h; at 57.5 µM; stronger effect = lower value. In outline: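 Cell-based, HFFs, 1000 cells/well, 16 h 37C; cpds in DMSO + HCMV-luc, MOI 1 PFU/cell; 72 h 37C; OneGlo luminescence after 5 min RT; norm. to buffer vs Salinomycin 10uM.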
In general terms: qHTS replaces the single test concentration by a dilution series.
Take `COc1ccc(CNc2c(CO)cnc3c2cnn3C)cc1`: the activity change, negative = inhibition was -66.6% (active). The result for `O=C(Nc1ccc2nc(SCC(=O)N3CCCc4ccccc43)sc2c1)c1ccc(Cl)cc1` reads 95.5% (inactive); that for `O=C(Nc1cc(C(F)(F)F)ccc1Cl)c1cc2nc(-c3ccc4c(c3)OCO4)cc(C(F)(F)F)n2n1`, 4.65% (inactive); that for `COC(=O)c1ccc2c(c1)N(CC(=O)Nc1ccc(C)c(C)c1)C(=O)c1ccccc1S2`, 6.12% (inactive). Turning to `CC(C)(C)OC(=O)NNc1c2ccccc2nc2ccccc12`, the activity change, negative = inhibition was -89.2% (active). For `COc1ccc(C(=O)C[n+]2ccc(N)c(C)c2C)cc1`, the activity change, negative = inhibition is -93.4% (active). For the compound `O=C(Nc1c[nH]c(=O)[nH]c1=O)OCc1ccccc1`, the activity change, negative = inhibition is 46% (inactive). The result for `COCCN(CCOC)S(=O)(=O)c1ccc(C(=O)Nc2nc3c(s2)CCc2ccccc2-3)cc1` reads -63.9% (active). To `CC(=O)Nc1cc(-c2ccc(N3CCN(C)CC3)cc2)cn2c(-c3cccc(C(=O)N(C)C)c3)cnc12` belongs 8.54% (inactive). The result for `COCCn1c(C)cc(C(=O)CSc2nc3ccccc3c(=O)n2C(C)COC)c1C` (configuration not stated) reads -66% (active); that for `Cc1ccccc1OCc1nc2c3cnn(-c4ccccc4F)c3ncn2n1`, 2.88% (inactive); that for `COc1ccccc1/C=C/C1=NC(=C\N(C)C)/C(=O)O1`, 64.2% (inactive).

As for `C=C1C(=O)[C@]23C[C@H]1CCC2[C@@]1(C)C(C[C@@H]3O)[C@](C)(C(=O)O)CC[C@@H]1O` (some centres not stated), the activity change, negative = inhibition was -81.2% (active). The result for `CCOC(=O)N1CCN(C(=O)C2CCN(S(C)(=O)=O)CC2)CC1` reads -16.6% (inactive).

In the case of `COc1ccccc1CC(NC(C)=O)C(=O)NC1CCN(C(=O)Nc2ccccc2Cl)CC1` (configuration not stated), the activity change, negative = inhibition is 0.54% (inactive). For the compound `CCCn1ccc2c(OCC(=O)NCc3ccc(F)cc3)cccc2c1=O`, the activity change, negative = inhibition was 13.2% (inactive). Regarding `C/C(=N\NC(=O)NC1CCCCC1)c1ccc(OC(F)F)cc1OC(F)F`, the activity change, negative = inhibition was -36.3% (inactive).

Consider `Cc1nc(N)sc1-c1ccccc1`, for which the activity change, negative = inhibition is -23.6% (inactive).

In the case of `O=C(NC1C2CC3CC(C2)CC1C3)c1ccc(N2CCNCC2)c([N+](=O)[O-])c1` (configuration not stated), the activity change, negative = inhibition was 6.12% (inactive). The result for `Cc1ccc2oc(=O)c3cnn(CC(=O)N4CCN(c5cccc(Cl)c5)CC4)c3c2c1` reads -2.47% (inactive); that for `Cc1ccc2nc(C)c3c(c2c1)N(c1ccccc1)CC3`, -71.1% (active).

In the case of `c1ccc(-c2nc(NCc3ccco3)c3ccccc3n2)cc1`, the activity change, negative = inhibition was -68% (active).

As to `CCOC(=O)C1=C(C)NC(C)=C(C(=O)OCC)C1C1=COCCO1`, the activity change, negative = inhibition is 42.6% (inactive).

Turning to `O=[N+]([O-])c1cc(S(=O)(=O)Nc2cccc(Cl)c2)ccc1N=Nc1c(O)[nH]c2ccccc12`, the activity change, negative = inhibition is -78.2% (active). As to `Cc1ccc(C(=O)NC(=S)Nc2ccc(N3CCOCC3)cc2)cc1`, the activity change, negative = inhibition was -103% (active). For the compound `CN(C)c1cc[n+](Cc2ccccc2)cc1`, the activity change, negative = inhibition was -86.3% (active). Regarding `CCOC(=O)c1c(NC(=O)/C=C/c2ccc(OC)cc2)sc2c1CCC(C)C2` (configuration not stated), the activity change, negative = inhibition is -22.4% (inactive). Regarding `Cc1nc2ccccn2c(=O)c1NC(=O)c1c(F)cccc1F`, the activity change, negative = inhibition was -14.4% (inactive). To `O=C(NCc1ccccc1Cl)c1cccn1-c1nnc(N2CCCCC2)s1` belongs 0% (inactive). The result for `CC(=O)c1ccc(NC(=O)c2nc(-c3ccc(C)cc3)n3c2CCCCC3)cc1` reads -8.98% (inactive). With `COc1cc(-c2nnn(CC(=O)NCc3ccccc3)n2)cc(OC)c1OC`, the activity change, negative = inhibition was 5.2% (inactive) and 12.4% (inactive). To `CCOc1ccc(NC(=O)CCc2c(C)nn(-c3ccc(N4CCCC4)nn3)c2C)cc1` belongs -23.2% (inactive).

With `CSc1nc(-c2ccccc2)nc(C(Cl)Cl)n1`, the activity change, negative = inhibition was -99.4% (active). Take `O=C(OCc1ccccc1)c1ccc(O)cc1`: the activity change, negative = inhibition was 17.9% (inactive). In the case of `CCOCCCNC(=S)Nc1ccc2nc(N3CCN(CC)CC3)cc(C)c2c1`, the activity change, negative = inhibition is -1.19% (inactive). `Cc1ccc(Oc2cc(NC(=O)CCCn3nc(C)c([N+](=O)[O-])c3C)cc([N+](=O)[O-])c2)cc1`: the activity change, negative = inhibition was 3.84% (inactive). To `CCOC(=O)N1CCN(Cc2nnc(-c3ccccc3Cl)o2)CC1` belongs -96.5% (active).

For `c1ccc2sc(SNC3CCCCC3)nc2c1`, the activity change, negative = inhibition is 15% (inactive). To `C=CCn1c(C)cc(C2=NNC(=NCC)SC2)c1C` belongs -99.5% (active); to `Cc1ccc(Cl)cc1NC(=O)Cc1ccc(-n2c(C)nc3cccnc32)cc1`, 0% (inactive). To `O=C(CC(c1cccs1)N1Cc2ccccc2C1=O)Nc1ccc(F)cc1F` (configuration not stated) belongs 5.86% (inactive). To `COc1ccc(N2CCN(C(=O)c3cccs3)CC2)cc1` belongs 57.6% (inactive); to `CN(CC(=O)Nc1ccccc1Cl)C(=O)COc1cccc2c1OC(C)(C)C2`, -11.1% (inactive); to `COc1cccc(NC(=O)N2CCCC2C(=O)NC2CCCCC2)c1` (configuration not stated), -32.8% (inactive). With `CCCCOc1ccc(CN2C(=O)C(=O)c3cc(Br)cc(C)c32)cc1OC`, the activity change, negative = inhibition is -102% (active). With `CCc1ccc2oc(-c3ccc(C)c(NC(=O)/C=C/c4ccco4)c3)nc2c1`, the activity change, negative = inhibition is 34.4% (inactive). To `O=C(Nc1cc(C(F)(F)F)ccc1Cl)c1nc2ccccc2nc1N1CCCCC1` belongs 10.2% (inactive). With `CCOc1ccc2nc(N3CCCC(C(=O)Nc4cc(C)ccc4C)C3)sc2c1` (configuration not stated), the activity change, negative = inhibition is 69.3% (inactive). For `COc1ccccc1N(CC(=O)N1CCCCC1)S(=O)(=O)c1ccccc1`, the activity change, negative = inhibition was -0.178% (inactive).

As for `Fc1ccc2nc(-c3ccccc3)nc(SCc3nnc(-c4ccccc4)o3)c2c1`, the activity change, negative = inhibition is 1.64% (inactive).

As for `COc1ccc(OC)c2sc(N3CCN(C(=O)C4COc5ccccc5O4)CC3)nc12` (configuration not stated), the activity change, negative = inhibition was -1.41% (inactive). To `O=C(COc1ccccc1F)OCc1cc(=O)n2nc(C3CCCCC3)sc2n1` belongs 11.6% (inactive); to `O=C(OCCO)c1cc(Cl)c(C(=O)OCCO)cc1Cl`, -29.4% (inactive); to `COc1cc(NC(=O)c2cc([N+](=O)[O-])ccc2Br)ccc1NC(=O)c1ccco1`, -60.9% (active).

On to `COc1ccc(C2C(=O)N(C3CCCCCC3)CC(=O)N2CCc2ccc(Cl)cc2)cc1OC` (configuration not stated), for which the activity change, negative = inhibition is -12.5% (inactive). As for `COC(=O)c1ccc(Nc2ncnc3sccc23)cc1`, the activity change, negative = inhibition was -62.4% (active). Turning to `COc1ccccc1C(=O)OCc1cc(=O)n2nc(-c3cccs3)sc2n1`, the activity change, negative = inhibition was 7.8% (inactive). Turning to `Cc1ccc(S(=O)(=O)n2nc(-c3ccc(Cl)cc3)nc2NCc2ccccc2)cc1`, the activity change, negative = inhibition is 8.1% (inactive). To `COc1cc(C=C(OC(C)=O)c2ccc3c(c2)OCO3)cc(OC)c1OC` belongs 62.8% (inactive). Consider `O=C(NCC(F)(F)F)c1ccc(S(=O)(=O)NCCc2ccc3c(c2)OCCO3)cc1`, for which the activity change, negative = inhibition was -6.01% (inactive).

For the compound `COc1ccc(C(=O)c2oc3ccccc3c2NC(=O)COc2cccc(C)c2)cc1`, the activity change, negative = inhibition is 9.86% (inactive). `CC(C)NC(=O)C(=O)NCCCOC(C)C`: the activity change, negative = inhibition was -7.97% (inactive). As to `O=C(Nc1cc(Cl)ccc1N1CCOCC1)c1ccc(N2CCCC2=O)cc1`, the activity change, negative = inhibition was -3.06% (inactive). The result for `O=C1CCCCN1CCCC(=O)N1CCCC(Nc2ccc(F)cc2)C1` (configuration not stated) reads 4.92% (inactive); that for `CCC(=O)N1CCc2cc(S(=O)(=O)NC(Cc3ccccc3)C(=O)NCc3ccccc3)ccc21` (configuration not stated), -22.7% (inactive); that for `COc1ccc(-c2cc(-c3ccccc3)nc3c2COc2ccc(Cl)cc2-3)cc1`, 9.57% (inactive). For `COc1ccc(-c2cc(NCc3ccc(F)cc3)n3cnnc3n2)cc1`, the activity change, negative = inhibition was -27.8% (inactive).

In the case of `COc1ccc(/C=N/n2c(C)cc(C)cc2=O)cc1`, the activity change, negative = inhibition is -24.9% (inactive). As for `C=CCNc1nc(N)c([N+](=O)[O-])c(NC2CCCCC2)n1`, the activity change, negative = inhibition was -9.3% (inactive). For the compound `CCOC(=O)c1c(C)oc2nc(C)nc(Nc3ccc(CC)cc3)c12`, the activity change, negative = inhibition was 8.66% (inactive). Turning to `Cn1c(=O)[nH]c(=O)c2c1nc(NCCc1ccccc1)n2Cc1ccc(F)cc1`, the activity change, negative = inhibition is 26.5% (inactive). To `Cc1cccc(Nc2cc(C)nc(-n3nc(C)cc3C)n2)c1` belongs -83.8% (active); to `COc1ccc(S(=O)(=O)NCc2cccn2Cc2cccc(C)c2)cc1`, -4.02% (inactive). To `CCn1c(SCC(=O)NC2CC2)nnc1-c1ccncc1` belongs 56.4% (inactive). The result for `Cc1ccc(CNC(=O)CCc2c(C)nn(-c3ccc(N4CCCC4)nn3)c2C)cc1` reads 19.6% (inactive); that for `O=C(Cc1ccccc1)Nc1sc2c(c1C(=O)Nc1ccc(Br)cc1)CCC2`, 5.03% (inactive). Consider `Cc1ccc(C(=O)N/C(=C/c2cccs2)C(=O)N2CCCCC2)cc1`, for which the activity change, negative = inhibition is -25.9% (inactive). To `Cc1oc2cc3oc(=O)ccc3cc2c1C` belongs 57.6% (inactive); to `O=C(CSc1nnnn1C1CCCC1)Nc1ccc2c(c1)OCCO2`, 15.2% (inactive); to `Cn1c(NC(=O)c2ccccc2)nc2ccccc21`, -84.9% (active). For the compound `COCCNC(=O)CSc1nc(-c2ccccc2)[nH]c1-c1ccc(C)cc1`, the activity change, negative = inhibition was -25.2% (inactive). To `CCOC(=O)c1[nH]c2c(c1-c1ccccc1)C(=O)CC(c1ccc(Cl)cc1)C2` (configuration not stated) belongs -60.6% (active). As for `C=CCSc1nnc(Cn2c(=O)sc3ccccc32)n1C`, the activity change, negative = inhibition is -2.22% (inactive).

Turning to `CSc1ccc(CNCCN2CCOCC2)cc1`, the activity change, negative = inhibition was 0% (inactive). In the case of `Cc1ccc(NC(=O)CN(C)C(=O)Cn2nnc(-c3ccccc3)n2)cc1`, the activity change, negative = inhibition was -24.5% (inactive).

For `COC(=O)c1c(NC(=O)CN2CCN(S(=O)(=O)c3ccccc3[N+](=O)[O-])CC2)sc2c1CCC(C)C2` (configuration not stated), the activity change, negative = inhibition was -60.3% (active). The result for `Cc1c(C(=O)OC(C)C)sc(NC(=O)c2cccnc2)c1C#N` reads 4.66% (inactive).
